# Measurements taken from the supplement of paper PMC8728848.
# The entries come from a sample that favours the strongest signals as a whole.
# Columns and labels:
# Experiment in all cases: glycan array binding signal (z-score within array); higher = stronger binding
# Settings in all cases: glycan notation: IUPAC condensed, linker removed
# [1] = biological target: Neu5Ac(a2-6)Gal(b1-4)GlcNAc(b1-3)Gal(b1-3)GlcNAc
# Outline: (§1)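 Glycan array data came from 3228 arrays in the Consortium for Functional Glycomics database, and only arrays with an available protein sequence were kept. Glycan names were put into IUPAC-condensed notation, and columns mapping to the same glycan were averaged. The binding signal is a within-array Z-score, averaged across arrays of one protein sequence run at different concentrations or buffers and across linkers. A negative Z-score can be read as non-binding.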
# [2] = biological target: Neu5Ac(a2-6)Gal(b1-4)GlcNAc6S
# Outline: as §1
# [3] = biological target: Neu5Ac(a2-8)Neu5Ac(a2-8)Neu5Ac
# Outline: as §1
# [4] = biological target: Neu5Ac9Ac(a2-6)Gal(b1-4)GlcNAc
# Outline: as §1
# Fuc(a1-2)Gal(b1-3)GalNAc = biological target: Fuc(a1-2)Gal(b1-3)GalNAc
# Outline: as §1
# [5] = biological target: Fuc(a1-2)Gal(b1-3)GalNAc(b1-4)[Neu5Ac(a2-3)]Gal(b1-4)Glc
# Outline: as §1
# [6] = biological target: Fuc(a1-2)Gal(b1-3)GlcNAc(b1-2)Man(a1-3)[Fuc(a1-2)Gal(b1-3)GlcNAc(b1-2)Man(a1-6)]Man(b1-4)GlcNAc(b1-4)GlcNAc
# Outline: as §1
# [7] = biological target: Fuc(a1-2)Gal(b1-4)GlcNAc(b1-3)Gal(b1-4)GlcNAc
# Outline: as §1
# [8] = biological target: Fuc(a1-2)Gal(b1-4)[Fuc(a1-3)]GlcNAc
# Outline: as §1
# [9] = biological target: Fuc(a1-2)Gal(b1-4)[Fuc(a1-3)]GlcNAc(b1-3)Gal(b1-4)[Fuc(a1-3)]GlcNAc
# Outline: as §1
# [10] = biological target: Fuc(a1-2)[Gal(a1-3)]Gal(b1-3)GalNAc(b1-3)Gal(a1-4)Gal(b1-4)Glc
# Outline: as §1
# [11] = biological target: Fuc(a1-2)[Gal(a1-3)]Gal(b1-3)GlcNAc(b1-3)GalNAc
# Outline: as §1
# [12] = biological target: Fuc(a1-2)[Gal(a1-3)]Gal(b1-4)[Fuc(a1-3)]Glc
# Outline: as §1
# [13] = biological target: Fuc(a1-2)[GalNAc(a1-3)]Gal
# Outline: as §1
# [14] = biological target: Fuc(a1-2)[GalNAc(a1-3)]Gal(b1-4)GlcNAc(b1-2)Man
# Outline: as §1
# [15] = biological target: Fuc(a1-3)[Gal(b1-4)]GlcNAc(b1-3)Gal(b1-3)[Fuc(a1-4)]GlcNAc
# Outline: as §1
# Gal(a1-3)Gal(b1-4)GlcNAc = biological target: Gal(a1-3)Gal(b1-4)GlcNAc
# Outline: as §1
# [16] = biological target: Gal(a1-3)Gal(b1-4)GlcNAc(b1-2)Man
# Outline: as §1
# Gal(a1-4)Gal(b1-4)GlcNAc = biological target: Gal(a1-4)Gal(b1-4)GlcNAc
# Outline: as §1
# [17] = biological target: Gal(a1-4)Gal(b1-4)GlcNAc(b1-2)Man(a1-3)[Gal(a1-4)Gal(b1-4)GlcNAc(b1-2)Man(a1-6)]Man(b1-4)GlcNAc(b1-4)GlcNAc
# Outline: as §1
# [18] = biological target: Gal(b1-3)GlcNAc(b1-2)Man(a1-3)[GlcNAc(b1-4)][Gal(b1-3)GlcNAc(b1-2)Man(a1-6)]Man(b1-4)GlcNAc(b1-4)GlcNAc
# Outline: as §1
# [19] = biological target: Gal(b1-3)GlcNAc(b1-2)[Gal(b1-3)GlcNAc(b1-6)]Man(a1-6)[Gal(b1-3)GlcNAc(b1-2)Man(a1-3)]Man(b1-4)GlcNAc(b1-4)GlcNAc
# Outline: as §1
# [20] = biological target: Gal(b1-3)GlcNAc(b1-3)GalNAc
# Outline: as §1
# [21] = biological target: Gal(b1-3)[Fuc(a1-4)]GlcNAc(b1-2)Man(a1-3)[Gal(b1-3)[Fuc(a1-4)]GlcNAc(b1-2)Man(a1-6)]Man(b1-4)GlcNAc(b1-4)[Fuc(a1-6)]GlcNAc
# Outline: as §1
# [22] = biological target: Gal(b1-4)GlcNAc(b1-2)Man(a1-3)[GlcNAc(b1-2)Man(a1-6)]Man(b1-4)GlcNAc(b1-4)GlcNAc
# Outline: as §1
# [23] = biological target: Gal(b1-4)GlcNAc(b1-2)[Gal(b1-4)GlcNAc(b1-6)]Man(a1-6)[Gal(b1-4)GlcNAc(b1-2)Man(a1-3)]Man(b1-4)GlcNAc(b1-4)[Fuc(a1-6)]GlcNAc
# Outline: as §1
# [24] = biological target: Gal(b1-4)GlcNAc(b1-2)[Gal(b1-4)GlcNAc(b1-6)]Man(a1-6)[GlcNAc(b1-4)][Gal(b1-4)GlcNAc(b1-2)[Gal(b1-4)GlcNAc(b1-4)]Man(a1-3)]Man(b1-4)GlcNAc(b1-4)[Fuc(a1-6)]GlcNAc
# Outline: as §1
# [25] = biological target: Gal(b1-4)GlcNAc(b1-3)Gal(b1-4)GlcNAc(b1-3)Gal(b1-4)GlcNAc(b1-3)Gal(b1-4)GlcNAc(b1-2)Man(a1-3)[Gal(b1-4)GlcNAc(b1-3)Gal(b1-4)GlcNAc(b1-3)Gal(b1-4)GlcNAc(b1-3)Gal(b1-4)GlcNAc(b1-2)Man(a1-6)]Man(b1-4)GlcNAc(b1-4)[Fuc(a1-6)]GlcNAc
# Outline: as §1
# [26] = biological target: Gal3S(b1-4)[Fuc(a1-3)]Glc6S
# Outline: as §1
# GalNAc(b1-3)GlcNAc = biological target: GalNAc(b1-3)GlcNAc
# Outline: as §1
# GalNAc(b1-4)Gal(b1-4)Glc = biological target: GalNAc(b1-4)Gal(b1-4)Glc
# Outline: as §1
# [27] = biological target: GlcNAc(a1-4)Gal(b1-4)GlcNAc(b1-3)Gal(b1-4)GlcNAc(b1-3)Gal(b1-4)GlcNAc
# Outline: as §1
# [28] = biological target: GlcNAc(b1-3)Gal(b1-4)GlcNAc(b1-3)Gal(b1-4)GlcNAc(b1-3)Gal(b1-4)GlcNAc(b1-2)Man(a1-3)[GlcNAc(b1-3)Gal(b1-4)GlcNAc(b1-3)Gal(b1-4)GlcNAc(b1-3)Gal(b1-4)GlcNAc(b1-2)Man(a1-6)]Man(b1-4)GlcNAc(b1-4)[Fuc(a1-6)]GlcNAc
# Outline: as §1
# [29] = biological target: GlcNAc(b1-3)Gal(b1-4)GlcNAc(b1-3)Gal(b1-4)GlcNAc(b1-3)Gal(b1-4)GlcNAc(b1-3)Gal(b1-4)GlcNAc(b1-2)Man(a1-3)[GlcNAc(b1-3)Gal(b1-4)GlcNAc(b1-3)Gal(b1-4)GlcNAc(b1-3)Gal(b1-4)GlcNAc(b1-3)Gal(b1-4)GlcNAc(b1-2)Man(a1-6)]Man(b1-4)GlcNAc(b1-4)GlcNAc
# Outline: as §1
# GlcNAc(b1-3)Man = biological target: GlcNAc(b1-3)Man
# Outline: as §1
# [30] = biological target: GlcNAc(b1-4)GlcNAc(b1-4)GlcNAc(b1-4)GlcNAc(b1-4)GlcNAc
# Outline: as §1
# Kdn(a2-3)Gal(b1-3)GalNAc = biological target: Kdn(a2-3)Gal(b1-3)GalNAc
# Outline: as §1
# [31] = biological target: Man(a1-3)[Man(a1-6)]Man(a1-6)[Man(a1-3)]Man
# Outline: as §1
# [32] = biological target: Neu5Ac(a2-3)Gal(b1-3)GlcNAc(b1-2)Man(a1-3)[Neu5Ac(a2-3)Gal(b1-3)GlcNAc(b1-2)Man(a1-6)]Man(b1-4)GlcNAc(b1-4)GlcNAc
# Outline: as §1
# [33] = biological target: Neu5Ac(a2-3)Gal(b1-4)GlcNAc(b1-3)Gal(b1-4)GlcNAc(b1-3)GalNAc
# Outline: as §1
# [34] = biological target: Neu5Ac(a2-3)Gal(b1-4)[Fuc(a1-3)]GlcNAc(b1-2)Man
# Outline: as §1
# [35] = biological target: Neu5Ac(a2-3)Gal(b1-4)[Fuc(a1-3)]GlcNAc(b1-3)GalNAc
# Outline: as §1
# [36] = biological target: Neu5Ac(a2-3)Gal6S(b1-4)GlcNAc
# Outline: as §1
# [37] = biological target: Neu5Ac(a2-6)Gal(b1-4)GlcNAc(b1-2)Man(a1-3)[Man(a1-6)]Man(b1-4)GlcNAc(b1-4)GlcNAc
# Outline: as §1
# [38] = biological target: Neu5Ac(a2-6)Gal(b1-4)GlcNAc(b1-3)Gal(b1-4)GlcNAc(b1-3)Gal(b1-4)GlcNAc
# Outline: as §1
# [39] = biological target: Neu5Ac(a2-6)Gal(b1-4)GlcNAc(b1-3)Gal(b1-4)[Fuc(a1-3)]GlcNAc(b1-3)Gal(b1-4)[Fuc(a1-3)]GlcNAc
# Outline: as §1
# [40] = biological target: Neu5Ac(a2-6)Gal(b1-4)GlcNAc(b1-6)[Gal(b1-3)]GalNAc
# Outline: as §1
# [41] = biological target: Neu5Ac(a2-8)Neu5Ac(a2-8)Neu5Ac(a2-3)[Gal(b1-3)GalNAc(b1-4)]Gal(b1-4)Glc
# Outline: as §1
# [42] = biological target: Neu5Gc(a2-3)Gal(b1-4)GlcNAc(b1-3)Gal(b1-4)GlcNAc(b1-2)Man(a1-3)[Neu5Gc(a2-3)Gal(b1-4)GlcNAc(b1-3)Gal(b1-4)GlcNAc(b1-2)Man(a1-6)]Man(b1-4)GlcNAc(b1-4)GlcNAc
# Outline: as §1
# [43] = biological target: Neu5Gc(b2-6)Gal(b1-4)GlcNAc
# Outline: as §1
binder,measurement,setting,value
Gal 1 (Canis lupus) (protein) MACGLVASNLSLKPGQCLRVQCEVVPEAKSFVLNLGKDGDNLCLHFNPRFEAHGDVNTIVCNSKDGGAWGEELRESAFPFQPGTVTEVCISFDQADLTIKLPDGYTFKFPNRLNLEAISYLAADGDMKIKCLAFD,glycan array binding signal (z-score),[1],-0.32
same,glycan array binding signal (z-score),[2],-0.332
same,glycan array binding signal (z-score),[3],-0.324
same,glycan array binding signal (z-score),[4],-0.303
"Thrombomodulin Extracellular (Mus musculus), P15306 (protein) MLGIFFLGVLAPASLGLSALAKLQPTGSQCVEHECFALFQGPATFLDASQACQRLQGHLMTVRSSVAADVISLLLSQSSMDLGPWIGLQLPQGCDDPVHLGPLRGFQWVTGDNHTSYSRWARPNDQTAPLCGPLCVTVSTATEAAPGEPAWEEKPCETETQGFLCEFYFTASCRPLTVNTRDPEAAHISSTYNTPFGVSGADFQTLPVGSSAAVEPLGLELVCRAPPGTSEGHWAWEATGAWNCSVENGGCEYLCNRSTNEPRCLCPRDMDLQADGRSCARPVVQSCNELCEHFCVSNAEVPGSYSCMCETGYQLAADGHRCEDVDDCKQGPNPCPQLCVNTKGGFECFCYDGYELVDGECVELLDPCFGSNCEFQCQPVSPTDYRCICAPGFAPKPDEPHKCEMFCNETSCPADCDPNSPTVCECPEGFILDEGSVCTDIDECSQGECFTSECRNFPGSYECICGPDTALAGQISKDCDPIPVREDTKEEEGSGEPPVSPTPGSPTGPPSARPVHSGVLIGISIASLSLVVALLALLCHLRKKQGAARAELEYKCASSAKEVVLQHVRTDRTLQKF",glycan array binding signal (z-score),Fuc(a1-2)Gal(b1-3)GalNAc,-0.717
same,glycan array binding signal (z-score),[5],-0.952
same,glycan array binding signal (z-score),[6],2.48
same,glycan array binding signal (z-score),[7],0.406
same,glycan array binding signal (z-score),[8],-0.221
same,glycan array binding signal (z-score),[9],0.048
same,glycan array binding signal (z-score),[10],1.38
same,glycan array binding signal (z-score),[11],2.8
same,glycan array binding signal (z-score),[12],-1.18
same,glycan array binding signal (z-score),[13],-0.162
same,glycan array binding signal (z-score),[14],1.79
same,glycan array binding signal (z-score),[15],-0.513
same,glycan array binding signal (z-score),Gal(a1-3)Gal(b1-4)GlcNAc,-0.81
same,glycan array binding signal (z-score),[16],-2.66
same,glycan array binding signal (z-score),Gal(a1-4)Gal(b1-4)GlcNAc,-0.239
same,glycan array binding signal (z-score),[17],1.73
same,glycan array binding signal (z-score),[18],0.655
same,glycan array binding signal (z-score),[19],0.399
same,glycan array binding signal (z-score),[20],-0.059
same,glycan array binding signal (z-score),[21],2.94
same,glycan array binding signal (z-score),[22],-1.49
same,glycan array binding signal (z-score),[23],-0.135
same,glycan array binding signal (z-score),[24],-0.329
same,glycan array binding signal (z-score),[25],2.27
same,glycan array binding signal (z-score),[26],2.97
same,glycan array binding signal (z-score),GalNAc(b1-3)GlcNAc,-0.126
same,glycan array binding signal (z-score),GalNAc(b1-4)Gal(b1-4)Glc,3.27
same,glycan array binding signal (z-score),[27],2.52
same,glycan array binding signal (z-score),[28],1.85
same,glycan array binding signal (z-score),[29],-0.332
same,glycan array binding signal (z-score),GlcNAc(b1-3)Man,0.187
same,glycan array binding signal (z-score),[30],1.75
same,glycan array binding signal (z-score),Kdn(a2-3)Gal(b1-3)GalNAc,-0.442
same,glycan array binding signal (z-score),[31],2.92
same,glycan array binding signal (z-score),[32],2.55
same,glycan array binding signal (z-score),[33],-0.036
same,glycan array binding signal (z-score),[34],-1.17
same,glycan array binding signal (z-score),[35],2.09
same,glycan array binding signal (z-score),[36],-0.167
same,glycan array binding signal (z-score),[37],2.56
same,glycan array binding signal (z-score),[38],-0.19
same,glycan array binding signal (z-score),[39],-0.473
same,glycan array binding signal (z-score),[40],-1.23
same,glycan array binding signal (z-score),[41],2.49
same,glycan array binding signal (z-score),[42],1.29
same,glycan array binding signal (z-score),[43],-0.009
